Hits are enriched below; roughly 19% of the tested compounds scored in any of these assays.
uPA generation = cell surface uPA generation inhibition; cell surface uPA generation assay, qHTS; Potency, µM (highest dose often 38.3 µM), for inactives: at the highest dose activity change, negative = inhibition, actives largely listed as inhibitors; actives 0.31% (n = 330,000); AID 540303; active means well fitted inhibition curve with a large enough effect; inconclusive means small, poorly fitted or top-dose-only effect; inactive means no such curve, though single readings can be large or run the other way; tested in mouse RAW 264.7 cells; further: potency means the concentration at half of the fitted maximal effect; nearly all actives have a fitted effect of over 55% in size
HT1080-NT tox = kills 2HG-producing HT-1080-NT fibrosarcoma cells | HT-1080-NT fibrosarcoma viability, CellTiter-Glo ATP luminescence, 48 h | Potency, µM (doses to about 46.1 µM), for the others: at the top dose activity, negative = less viability, hits mostly cytotoxic | actives 1.6% (n = 360,000) | AID 686970;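 further: NT is the 2HG producing partner of a matched IDH1 knockdown line; potency means the concentration at half of the fitted maximal effect; 0% = DMSO-treated cells and -100% = media-only wells without cells; nearly all actives have a fitted effect of over 55% in size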
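Read-out is CellTiter-Glo luminescence after 10 minutes at room temperature, following 48 hours' compound treatment of HT-1080-NT cells (750 cells/well, RPMI, 5% FBS, 37 degrees C).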
DT40 TDP1 no CPT = qHTS for Inhibitors of human tyrosyl-DNA phosphodiesterase 1 (TDP1): qHTS in cells in absence of CPT; Potency, µM (doses to about 46.2 µM), without a hit: top-dose activity change, negative = growth inhibition, actives largely listed as inhibitors; AID 686978, 2013; actives 15% (n = 420,000); DT40 Tdp1-/- hTDP1 cells, no CPT, ATP luminescence, 48 h; further: potency means the concentration at half of the fitted maximal effect; nearly all actives have a fitted effect of over 55% in size
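Growth kinetics read by CellTiter-Glo luminescence after ≥48 hr at 37 °C. Cells: DT40 Tdp1-/- stably carrying human TDP1, 400 per well, compound exposure in the absence of CPT (DMSO vehicle).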
DT40 TDP1 CPT = growth inhibition of DT40 Tdp1-/-;hTDP1 cells with camptothecin (screen for TDP1 inhibitors) | actives 12% (n = 420,000) | chicken DT40 Tdp1-/-;hTDP1 cells + 20 nM CPT, ATP luminescence, 48 h | Potency, µM (series often up to 46.2 µM), without a hit: at the top dose activity change, negative = growth inhibition, most hits filed as inhibitors; further: potency means the concentration at half of the fitted maximal effect; nearly all actives have a fitted effect of over 55% in size
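Cell growth measured by CellTiter-Glo luminescence after a minimum 48 h, 37 C compound exposure with 20 nM CPT in Tdp1-knockout DT40 cells stably expressing hTDP1, seeded 400/well; qHTS titration format.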
IL1B secr inh = inflammasome signaling inhibition, IL-1 beta readout; THP-1 LPS/ATP IL-1B secretion, AlphaLISA, 16 h; active compounds read low; activity change, % at 57.5 µM; actives 4.7% (n = 360,000); AID 743279; in the data active means activity change below about -50%; inconclusive means mostly about -30% to -49%
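Secreted IL-1B measured by AlphaLISA bead assay after 16 h compound exposure of THP-1 cells; compounds (final up to 57.5 uM) added 1 h before LPS (250 ng/mL) and ATP (1.25 mM) stimulation; lower signal means less secretion.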
HT1080 IDH1KD tx = toxicity to HT-1080 IDH1 knockdown cells (counter line); HT-1080 IDH1 knockdown viability, ATP luminescence, 48 h; Potency, µM (titrated, usually from 46.1 µM), for the others: at the highest dose activity, negative = toxicity, hits mostly cytotoxic; actives 2% (n = 360,000);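 further: potency means the concentration at half of the fitted maximal effect; 0% = DMSO wells and -100% = cell-free medium wells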
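Knockdown cells (IDH1KD HT-1080) received compounds 2 h after plating at 750 cells/well and were kept 48 h at 37 °C in 5% FBS RPMI. A CellTiter-Glo luminescence read gave % activity for curve fitting.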
Numbers without * were called inactive; ! = not active in a repeat; [ ] = another dose, or the depositor's remark. Unless noted, the call rests on the fitted dose curve; in most records, active means well fitted curve in the direction sought with a large enough effect; inconclusive means small, poorly fitted or top-dose-only effect, or another doubt; inactive means no such curve, though single readings can be large; an effect the other way counts as inactive or inconclusive. Unless noted, on the % scale 0 is the no-effect control and ±100 the full control effect.

Results for Cc1ccc(C)c(CSc2nc(-c3ccccc3F)nc3c2Cc2c(CO)cnc(C)c2O3)c1 ?
DT40 TDP1 no CPT: -14%; DT40 TDP1 CPT: -12%

How did CCCCSc1nnc(-c2ccc(C)cc2)c2ccccc12 do in these assays?
uPA generation: -1%; HT1080-NT tox: 0%; DT40 TDP1 no CPT: 18µM*; DT40 TDP1 CPT: 21µM*; IL1B secr inh: 6; HT1080 IDH1KD tx: 0%

Results for C=C1C=C(C(F)F)n2ncc(C(=O)NC(C)CC)c2N1 (stereo not given) ?
DT40 TDP1 no CPT: 1%; DT40 TDP1 CPT: 4%

Results for Cc1cccc(C(C)C)c1NC(=O)Cc1ccc(S(=O)(=O)N2CCOCC2)s1 ?
uPA generation: 0%; HT1080-NT tox: 3%; DT40 TDP1 no CPT: -14%; DT40 TDP1 CPT: -19%; IL1B secr inh: -4; HT1080 IDH1KD tx: -7%

Results for Cc1ccc(S(=O)(=O)N2CCCCC2)cc1C(=O)OC(C)C(=O)NCC1CCCCC1 (stereo not given) ?
uPA generation: -5%; HT1080-NT tox: 0%; DT40 TDP1 no CPT: 18µM*; DT40 TDP1 CPT: inconclusive; IL1B secr inh: -24; HT1080 IDH1KD tx: -14%

What do the screens show for `CC(=O)OCC1OC(n2cc(F)c(=O)[nH]c2=O)C(OC(C)=O)C1OC(C)=O` (stereo not given)?
uPA generation: inconclusive; HT1080-NT tox: 3%; DT40 TDP1 no CPT: 5.2µM*; DT40 TDP1 CPT: 8.2µM*; IL1B secr inh: 93; HT1080 IDH1KD tx: inconclusive

How did O=C(CCNS(=O)(=O)c1cccc2nsnc12)Nc1ccc(F)cc1 do in these assays?
DT40 TDP1 no CPT: -15%; DT40 TDP1 CPT: -4%

How did Cc1noc(C)c1S(=O)(=O)Nc1ccc2c(c1)CC(=O)N([C@H](C)CO)C[C@H](C)[C@@H](CN(C)CC1CC1)O2 do in these assays?
uPA generation: 4%; HT1080-NT tox: 3%; DT40 TDP1 no CPT: -11%; DT40 TDP1 CPT: -8%; IL1B secr inh: -2; HT1080 IDH1KD tx: 4%

What do the screens show for `COc1cc(C(=S)N2CCCC2)ccc1OCc1ccccc1`?
uPA generation: -4%; HT1080-NT tox: -1%; DT40 TDP1 no CPT: inconclusive; DT40 TDP1 CPT: 1%; IL1B secr inh: -3; HT1080 IDH1KD tx: -4%

What do the screens show for `O=C(CNc1cccc(S(=O)(=O)N2CCCCC2)c1)Nc1cccc(F)c1`?
uPA generation: 5%; HT1080-NT tox: inconclusive; DT40 TDP1 no CPT: inconclusive; DT40 TDP1 CPT: -27%; IL1B secr inh: -5; HT1080 IDH1KD tx: -15%

How did CC(=O)c1c(C)[nH]c2ccccc2c1=O do in these assays?
uPA generation: 1%; HT1080-NT tox: 18%; DT40 TDP1 no CPT: -16%; DT40 TDP1 CPT: 0%; IL1B secr inh: 25; HT1080 IDH1KD tx: 8%

How did O=c1c(CCc2ccccc2)nc2cnc(N3CCOCC3)nc2n1-c1ccccc1 do in these assays?
DT40 TDP1 no CPT: 21%; DT40 TDP1 CPT: -15%

What do the screens show for `CN(C(=O)COC(=O)/C=C/c1ccc(C(F)(F)F)cc1)C1CCS(=O)(=O)C1` (stereo not given)?
uPA generation: -5%; HT1080-NT tox: -8%; DT40 TDP1 no CPT: -9%; DT40 TDP1 CPT: inconclusive; IL1B secr inh: -30; HT1080 IDH1KD tx: -6%

Results for C#CCOc1ccc(/C=C2/C(=O)NN(c3ccc(F)cc3)C2=O)cc1OC ?
uPA generation: 2%; HT1080-NT tox: -25%; DT40 TDP1 no CPT: 11%; DT40 TDP1 CPT: 0%; IL1B secr inh: 37; HT1080 IDH1KD tx: -21%

Results for CCOc1ccc(NC(=O)COC(=O)c2ccc(S(=O)(=O)N3CCOCC3)cc2)cc1 ?
uPA generation: 6%; HT1080-NT tox: 5%; DT40 TDP1 no CPT: 8%; DT40 TDP1 CPT: -2%; IL1B secr inh: 2; HT1080 IDH1KD tx: 3%

Results for CC[C@@H](C)[C@H]1O[C@]2(CC[C@@H]1C)C[C@@H]1C[C@H](C/C=C(/C)[C@H](O[C@@H]3C[C@H](OC)[C@H](O[C@@H]4C[C@H](OC)[C@@H](O)[C@H](C)O4)[C@H](C)O3)[C@@H](C)/C=C\C=C3CO[C@@H]4[C@H](O)C(C)=C[C@@H](C(=O)O1)[C@]34O)O2 (tested in a mixture with another compound) ?
DT40 TDP1 no CPT: inconclusive; DT40 TDP1 CPT: 12µM*

Results for Cc1ccc(-c2cc3ncc(C(=O)c4cc([N+](=O)[O-])ccc4O)cn3n2)cc1 ?
DT40 TDP1 no CPT: 2.3µM*; DT40 TDP1 CPT: inconclusive

Results for COc1ccc2sc(N(CCCN(C)C)C(=O)c3ccc(S(=O)(=O)N4CCCC4)cc3)nc2c1 ?
uPA generation: -5%; HT1080-NT tox: -4%; DT40 TDP1 no CPT: -17%; DT40 TDP1 CPT: -23%; IL1B secr inh: inconclusive; HT1080 IDH1KD tx: -5%

How did COc1ccc(Cl)cc1NC(=O)NNC(=O)C(=O)Nc1ccc(F)cc1 do in these assays?
HT1080-NT tox: -2%; DT40 TDP1 no CPT: 13%; DT40 TDP1 CPT: -18%; IL1B secr inh: -6; HT1080 IDH1KD tx: inconclusive

Results for O=C(NC1CCCN(CCc2ccccc2)C1)C1CCCC1 (stereo not given) ?
uPA generation: -1%; HT1080-NT tox: 19%; DT40 TDP1 no CPT: 10%; DT40 TDP1 CPT: 30%; IL1B secr inh: 17; HT1080 IDH1KD tx: 6%

What do the screens show for `CC(C)NC(=O)N1CCC2(CC1)CCN(C(=O)c1cccc(F)c1)CC2`?
DT40 TDP1 no CPT: -6%; DT40 TDP1 CPT: 2%

What do the screens show for `Cc1ccc(-c2nc3cc(Br)cnc3nc2-c2ccc(C)cc2)cc1`?
uPA generation: -4%; HT1080-NT tox: 13%; DT40 TDP1 no CPT: inconclusive; DT40 TDP1 CPT: 15µM*; IL1B secr inh: 109; HT1080 IDH1KD tx: -5%

What do the screens show for `COc1cccc(/C=N/NC(=O)c2cc3c(OC)c(OC)ccc3[nH]2)c1OC`?
uPA generation: inconclusive; HT1080-NT tox: inconclusive; DT40 TDP1 no CPT: 2.6µM*; DT40 TDP1 CPT: 2.3µM*; IL1B secr inh: 26; HT1080 IDH1KD tx: 6.5µM*

High-throughput results as filed in PubChem.
